Test results as given in the supplement of paper PMC7156485.

How the values were obtained:
Conditions in all cases: concentration: 10 µM; 24 h
HCC1569 [1] = assay: cell number relative to DMSO (% of DMSO); higher = more cells (less growth inhibition / toxicity)
Outline: (§1)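 In 384-well plates holding 800 HCC1569 or TDF cells per well in RPMI with 10% FBS, compounds were tested at 10 µM for 24 h at 37 °C in triplicate. Fixation used 3.7% formaldehyde. Staining used a rabbit anti-H1.0 antibody with an AlexaFluor 647 secondary, plus DAPI. Each value, H1.0 nuclear intensity or cell number, is a median of replicates shown as percent of the plate control, and HCC1569 values were smoothed for positional effects.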

TDF [2] = assay: as above
Outline: as §1

TDF [3] = assay: H1.0 immunofluorescence intensity relative to DMSO (% of DMSO); higher = stronger H1.0 induction, active = 120 or more
Outline: as §1

HCC1569 [4] = assay: H1.0 immunofluorescence intensity relative to DMSO (% of DMSO); higher = stronger H1.0 induction, active = 140 or more
Outline: as §1
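Throughout, for H1.0 immunofluorescence intensity relative to DMSO: TDF is a line of transformed human dermal fibroblasts of mesenchymal origin.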
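Throughout, for cell number relative to DMSO: TDF denotes transformed human dermal fibroblasts of mesenchymal origin.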

SMILES	cell number (HCC1569 [1])	cell number (TDF [2])	H1.0 immunofluorescence intensity (TDF [3])	H1.0 immunofluorescence intensity (HCC1569 [4])
Cl.Cl.OCCN1CCN(CCCN2c3ccccc3Sc3ccc(C(F)(F)F)cc32)CC1 [Fluphenazine.2HCl]	95.6	107	101 (inactive)	116 (inactive)
NC(=O)c1cnccn1 [Pyrazinecarboxamide]	102	106	94.2 (inactive)	110 (inactive)
O=c1oc(Cl)c(Cl)c2ccccc12 [3,4-Dichloroisocoumarin]	103	109	91.9 (inactive)	88.1 (inactive)
CN(C)CCCC1(c2ccc(F)cc2)OCc2cc(C#N)ccc21 (stereo unspecified) [Citalopram]	103	114	91.3 (inactive)	100 (inactive)
CCOC(=O)C=Cc1ccc(O)c(OC)c1 [Ferulic acid ethylester]	98.3	95.4	90.2 (inactive)	93.6 (inactive)
O=C(c1ccccc1)c1ccc(N2CCOCC2)cc1O [DNA-PK Inhibitor V]	94.7	95.7	91.7 (inactive)	109 (inactive)
COc1cc2c(cc1OC)CC(=O)N(CCCN(C)C[C@H]1Cc3cc(OC)c(OC)cc31)CC2.Cl	100	102	92.6 (inactive)	97.3 (inactive)
CCCCCCCCCCCCCCCC(=O)C(F)(F)F	103	108	93.3 (inactive)	94.4 (inactive)
CC(=O)OCC(=O)NCCCOc1cccc(CN2CCCCC2)c1.Cl [Roxatidine acetate.HCl]	107	95.7	103 (inactive)	99 (inactive)
